The term AC50 denotes the concentration giving half of the maximal activity seen.

Among the data in PubChem BioAssay (EPA / NIEHS) are outcome and AC50 values, retold here.

Read-out in test [1]: Macrophage colony-stimulating factor (MCSF), CSF1 (gene 1435)
Kind of test: BSK_LPS_MCSF: BioMAP Diversity Plus: LPS Assay for Macrophage colony-stimulating factor (MCSF) Biomarker Activity (AID 2283083). The note with it: primary human HUVEC with PBMC; actives raise or lower the signal. The gist of the method: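 Bidirectional fit versus DMSO of ELISA-measured M-CSF in co-cultured human umbilical vein endothelial cells and PBMC, sampled 24 h after dosing.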

Read-out in test [2]: Tissue Factor, F3 (gene 2152)
The test is described as follows: BSK_LPS_TissueFactor: BioMAP Diversity Plus: LPS Assay for Tissue Factor Biomarker Activity (AID 2283084). The note with it: primary human HUVEC with PBMC; actives raise or lower the signal. In short, it runs like this:
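Read-out: CD142 ELISA, 24 h. System: LPS-driven human endothelial/PBMC co-culture. Analysis: up- or down-signal fitted against DMSO.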

Read-out in test [3]: Tumor necrosis factor (Homo sapiens) (UniProt P01375)
Kind of test: BSK_LPS_TNFa: BioMAP Diversity Plus: LPS Assay for Tumour Necrosis Factor alpha (TNFa) Biomarker Activity (AID 2283085). The note with it: primary human HUVEC with PBMC; actives raise or lower the signal. The gist of the method: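 Cells (umbilical vein endothelium plus peripheral blood mononuclear cells) were dosed with chemical, incubated 24 h, then TNFa was quantified by ELISA; values derive from bidirectional fitting with DMSO as baseline.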

Read-out in test [4]: Vascular cell adhesion molecule 1 (VCAM1), VCAM1 (gene 7412)
Kind of test: BSK_LPS_VCAM1: BioMAP Diversity Plus: LPS Assay for Vascular cell adhesion molecule 1 (VCAM1) Biomarker Activity (AID 2283086). The note with it: primary human HUVEC with PBMC; actives raise or lower the signal. In short, it runs like this:
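Cells are dosed in an LPS-stimulated endothelial/mononuclear co-culture and, after 24 h, VCAM-1 is quantified by ELISA. Activity in either direction is fitted relative to the DMSO negative control.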

Read-out in test [5]: CD38, CD38 (gene 952)
Kind of test: BSK_SAg_CD38: BioMAP Diversity Plus: SAg Assay for CD38 Biomarker Activity (AID 2283087). Particulars: primary human HUVEC with PBMC; actives raise or lower the signal. In short, it runs like this: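 CD38 quantified by ELISA (fluorescence) in a superantigen-activated endothelial cell–PBMC co-culture at 24 h post-dose. Activity fitted in both directions relative to DMSO; parallel SRB and Alamar Blue cytotoxicity read-outs.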

Read-out in test [6]: CD40, CD40 (gene 958)
The test is described as follows: BSK_SAg_CD40: BioMAP Diversity Plus: SAg Assay for CD40 Biomarker Activity (AID 2283088). The note with it: primary human HUVEC with PBMC; actives raise or lower the signal. In short, it runs like this:
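Endpoint derived by fitting increases or decreases versus DMSO controls. CD40 is detected by fluorescence ELISA in a human vascular co-culture of endothelium and PBMC at 24 h.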

Read-out in test [7]: CD69, CD69 (gene 969)
Kind of test: BSK_SAg_CD69: BioMAP Diversity Plus: SAg Assay for CD69 Biomarker Activity (AID 2283089). Particulars: primary human HUVEC with PBMC; actives raise or lower the signal. The gist of the method: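 Endothelial/PBMC co-culture; chemical added; 24 h incubation; CD69 ELISA with fluorescence detection; bidirectional fit vs DMSO.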

Read-out in test [8]: Monocyte Chemoattractant Protein-1 (MCP1), CCL2 (gene 6347)
Kind of test: BSK_SAg_MCP1: BioMAP Diversity Plus: SAg Assay for Monocyte Chemoattractant Protein-1 (MCP1) Biomarker Activity (AID 2283090). Particulars: primary human HUVEC with PBMC; actives raise or lower the signal. The gist of the method:
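Values derive from bidirectional fitting of ELISA-measured MCP1 against DMSO controls. Readings were taken 24 h after dosing human vascular endothelial cells co-cultured with peripheral blood mononuclear cells under superantigen stimulation.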

Read-out in test [9]: E-selectin (Homo sapiens) (UniProt P16581)
Kind of test: BSK_SAg_Eselectin: BioMAP Diversity Plus: SAg Assay for Eselectin Biomarker Activity (AID 2283091). The note with it: primary human HUVEC with PBMC; actives raise or lower the signal. In short, it runs like this: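 Endpoint values derive from bidirectional fitting relative to DMSO, using ELISA-measured E-selectin in a human vascular co-culture (umbilical vein endothelium plus PBMC) sampled 24 h after dosing.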

Read-out in test [10]: Monokine induced gamma interferon (MIG), CXCL9 (gene 4283)
Kind of test: BSK_SAg_MIG: BioMAP Diversity Plus: SAg Assay for Monokine induced gamma interferon (MIG) Biomarker Activity (AID 2283092). Particulars: primary human HUVEC with PBMC; actives raise or lower the signal. In short, it runs like this:
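Measures CXCL9 protein by ELISA in a human vascular primary-cell co-culture (umbilical vein endothelium with PBMC) 24 h after chemical addition. Activity is scored up or down from the DMSO control.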

The nature of test [11]: BSK_SAg_PBMCCytotoxicity: PBMC Cytotoxicity Assessment in the BioMAP Diversity Plus: SAg Assay (AID 2283093).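 Also: PBMC viability measured as Alamar Blue reduction fluorescence at 546/580 nm; fitted both ways against DMSO so a hit may be loss or gain of signal.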 The note with it: primary human HUVEC with PBMC. The gist of the method: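 Alamar Blue reduction (6 h, 546/580 nm) reports PBMC cytotoxicity after 90 h superantigen activation (SEB, TSST-1; 20 ng/mL final each) with 1 h compound pre-treatment. Gain or loss of signal fitted versus DMSO.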

Read-out in test [12]: Interleukin-8 (IL8), CXCL8 (gene 3576)
Kind of test: BSK_SAg_IL8: BioMAP Diversity Plus: SAg Assay for Interleukin-8 (IL8) Biomarker Activity (AID 2283094). Particulars: primary human HUVEC with PBMC; actives raise or lower the signal. In short, it runs like this:
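Chemicals were dosed onto a human endothelial–PBMC co-culture, and IL-8 was quantified by ELISA after 24 h. Both increases and decreases were fitted relative to DMSO.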

Test [13] is described as follows: BSK_SAg_SRB: Viability Assessment in the BioMAP Diversity Plus: SAg Assay (AID 2283096).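 Also: cells read one day after compound addition; hits may be either gain or loss of signal compared with DMSO.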 Particulars: primary human HUVEC with PBMC. In short, it runs like this:
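This overt-cytotoxicity endpoint quantifies protein in human endothelial/PBMC co-cultures at 24 h using SRB absorbance (560 nm) after trichloroacetic acid fixation. Values reflect signal change from the DMSO negative control, fitted bidirectionally.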

Test [14] has as its target human CYP2D6, CYP2D6 (gene 1565) (UniProt P10635). Kind of test: NVS_ADME_hCYP2D6: NovaScreen (NVS) CYP450-related Enzyme Activity (ADME) Assay for human CYP2D6 (AID 2283107; active = hit-call score of the fitted dose curve at least 0.9, where 1 is the maximum). In short, it runs like this:
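Biochemical fluorescence assay, insect-cell-derived enzyme. Read at 1 h; inhibition taken from loss of signal against acetonitrile. Screened at 10 uM in duplicate, with concentration series for actives.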

Active and inactive are the calls of the source. The calls were made as follows, unless noted: active = hit-call score of the fitted dose curve at least 0.9, where 1 is the maximum; inactive = score below 0.9.

Chain of E-selectin (Homo sapiens) (P16581 whole entry, looked up): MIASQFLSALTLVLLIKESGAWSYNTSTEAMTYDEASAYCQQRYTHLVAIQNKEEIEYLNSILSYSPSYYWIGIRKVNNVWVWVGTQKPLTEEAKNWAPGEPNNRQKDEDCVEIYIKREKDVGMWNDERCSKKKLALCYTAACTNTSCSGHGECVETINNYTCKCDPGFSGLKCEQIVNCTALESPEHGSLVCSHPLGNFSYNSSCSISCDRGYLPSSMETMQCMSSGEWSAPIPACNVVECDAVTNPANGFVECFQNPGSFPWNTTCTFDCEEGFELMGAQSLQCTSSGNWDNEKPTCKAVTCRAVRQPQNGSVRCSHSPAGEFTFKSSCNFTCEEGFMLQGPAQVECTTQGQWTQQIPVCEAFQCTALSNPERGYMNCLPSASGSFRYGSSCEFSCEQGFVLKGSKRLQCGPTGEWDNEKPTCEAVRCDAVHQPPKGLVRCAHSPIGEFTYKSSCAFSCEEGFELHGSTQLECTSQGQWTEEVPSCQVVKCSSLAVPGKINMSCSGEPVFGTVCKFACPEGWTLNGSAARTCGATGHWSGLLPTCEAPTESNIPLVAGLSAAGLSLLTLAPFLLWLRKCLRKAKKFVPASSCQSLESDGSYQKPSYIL
Chain of Tumor necrosis factor (Homo sapiens) (P01375 whole entry, looked up): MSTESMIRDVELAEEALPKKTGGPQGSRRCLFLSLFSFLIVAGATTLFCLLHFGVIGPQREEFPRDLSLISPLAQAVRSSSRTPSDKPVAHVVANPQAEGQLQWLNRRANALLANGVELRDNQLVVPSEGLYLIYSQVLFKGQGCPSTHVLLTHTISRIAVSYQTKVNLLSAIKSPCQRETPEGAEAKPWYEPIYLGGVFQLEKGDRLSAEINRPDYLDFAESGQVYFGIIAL
Chain of human CYP2D6, CYP2D6 (gene 1565) (P10635 whole entry, looked up): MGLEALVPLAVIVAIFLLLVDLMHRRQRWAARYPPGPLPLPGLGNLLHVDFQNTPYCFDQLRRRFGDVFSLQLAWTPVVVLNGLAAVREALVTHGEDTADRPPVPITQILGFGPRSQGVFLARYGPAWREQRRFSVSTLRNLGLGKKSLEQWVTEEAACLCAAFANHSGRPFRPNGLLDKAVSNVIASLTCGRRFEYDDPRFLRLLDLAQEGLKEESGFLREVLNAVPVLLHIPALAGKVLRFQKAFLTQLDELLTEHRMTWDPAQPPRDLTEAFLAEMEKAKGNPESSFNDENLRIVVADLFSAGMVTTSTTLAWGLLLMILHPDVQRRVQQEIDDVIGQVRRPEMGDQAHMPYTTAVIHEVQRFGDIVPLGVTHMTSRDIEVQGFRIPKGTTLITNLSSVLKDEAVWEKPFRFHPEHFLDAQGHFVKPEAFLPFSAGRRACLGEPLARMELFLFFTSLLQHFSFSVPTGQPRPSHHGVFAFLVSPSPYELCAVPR

Consider `NCC(F)(F)C(F)(F)C(F)(F)C(F)(F)F`, for which the result in test [1], in [2], in test [3], in test [4], in test [5] and in test [6] was inactive. The outcome in [7], in [8], in test [9], in test [10], in test [11] and in test [12] was inactive. Besides, in test [13], the result was inactive.
Regarding `OC(CCl)CCl`, the result in test [1], in [2], in test [3], in [4], in test [5] and in [6] was inactive. For the same compound, the result in test [7], in test [8], in test [9], in [10], in [11] and in [12] was inactive. Besides, the result in test [13] was inactive.
With `CCCCCCCC1CCC(=O)O1` (stereo not drawn), the outcome in [1], in test [2], in test [3], in test [4], in [5] and in [6] was inactive. Further, the result in test [7], in test [8], in test [9], in test [10], in [12] and in test [13] was inactive.
`O=C1CN(N=Cc2ccc([N+](=O)[O-])o2)C(=O)N1`: the result in [1], in test [2], in test [3], in [5], in test [6] and in [7] was inactive. Moreover, the result in [8], in test [10], in test [11], in test [12] and in test [13] was inactive. For the same compound, the AC50 in test [4] is 20 µM (active); in test [9], 9.33 µM (active); in test [14], 4.5 µM (active).
For the compound `O=S(=O)(O)CCC(F)(F)C(F)(F)C(F)(F)C(F)(F)C(F)(F)C(F)(F)F`, the outcome in [1], in [2], in [3], in [4], in [5] and in test [6] was inactive. For the same compound, the outcome in [7], in test [8], in [9], in [10], in test [11] and in test [12] was inactive. Also, in test [13], the outcome was inactive.
Take `CC[C@H](C)C(=O)O[C@H]1C[C@H](O)C=C2C=C[C@H](C)[C@H](CC[C@@H](O)C[C@@H](O)CC(=O)O)[C@H]21`: the outcome in test [1], in test [2], in [3], in test [4], in test [5] and in [6] was inactive. The result in test [7], in test [10], in test [11] and in [13] was inactive. Further, the AC50 in test [8] is 14.6 µM (active); in [9], 7.03 µM (active); in [12], 11.9 µM (active).
